Experimental data taken from PubChem BioAssay AID651640 (Broad Institute, 2012).
About 6,000 (1.7%) of roughly 350,000 compounds were called active. Roughly 5% stayed inconclusive and do not appear here. Rule as the data show it: active = CPE inhibition above about 20% (passing the limit was not always enough); inconclusive = no clear call, values can overlap the other calls; tested in BHK-21 cells. Only a selection was taken, and actives are over-represented in it overall.

assay: inhibitors of DENV2 cytopathic effect, primary screen, cell-based, plate reader, single concentration (AID 651640); settings: DENV2-infected cells, cytopathic effect rescue, at 9.99 µM, stronger effect = higher value;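 also: 0% = median of neutral control wells and 100% = median of positive control wells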

| SMILES | CPE inhibition |
| --- | --- |
| COc1ccc(C#Cc2cccc(-c3nc(C(=O)O)cc4c3[C@@H](CCO)N(S(=O)C(C)(C)C)C4)c2)cc1OC (some centres not stated) | 0.722% (inactive) |
| Cc1ccc(S(=O)(=O)N(C)C[C@@H]2OCCCC[C@H](C)Oc3ccc(NS(=O)(=O)c4cn(C)cn4)cc3C(=O)N([C@H](C)CO)C[C@@H]2C)cc1 | -2.41% (inactive) |
| COc1ccc(NC(=O)Nc2ccc3c(c2)CC(=O)N([C@@H](C)CO)C[C@@H](C)[C@@H](CN(C)Cc2ccc(C(F)(F)F)cc2)O3)cc1 | -24.3% (inactive) |
| COc1ccc2c3c([nH]c2c1)[C@@H](CO)N(Cc1cccc(F)c1)CC31CN(CC2CC2)C1 | 2.63% (inactive) |
| CO[C@H]1CN(C)C(=O)c2ccc(NC(=O)c3nc4ccccc4s3)cc2OC[C@H](C)N(Cc2cccnc2)C[C@@H]1C | 3.73% (inactive) |
| CC(C)C[C@@H](COCc1ccc(Cl)cc1)N1CCN(C(=O)c2ccc(Cl)cc2Cl)CCC1=O | -4.03% (inactive) |
| O=C(C[C@@H]1C=C[C@@H](NC(=O)c2ccccc2)[C@H](CO)O1)NCCc1ccncc1 | -5.54% (inactive) |
| C[C@H](O)C#Cc1cnc2c(c1)C(=O)N([C@H](C)CO)C[C@@H](C)[C@@H](CN(C)C(=O)Nc1ccc(C(F)(F)F)cc1)O2 | -2.9% (inactive) |
| CC=Cc1ccc2n(c1=O)C[C@H]1[C@H](CO)[C@@H](C(=O)N3CCCCC3)N(Cc3ccccn3)[C@@H]21 (mixture of isomers) | 14.3% (inactive) |
| CCc1ccc2c(c1)NC(=O)C2(C)Cc1ccc(OC(F)(F)F)cc1 (configuration not stated) | 48.3% (active) |
| CNC[C@@H]1Oc2c(NC(=O)Nc3ccc(F)cc3)cccc2C(=O)N([C@@H](C)CO)C[C@@H]1C | 0.246% (inactive) |
| C[C@@H]1CN([C@H](C)CO)S(=O)(=O)c2ccc(-c3ccc(C(=O)N(C)C)cc3)cc2O[C@@H]1CN(C)C(=O)Nc1ccccc1F | 2.86% (inactive) |
| COc1ccc(C2=NOC(Cn3nc(C(=O)NCc4ccc5c(c4)OCO5)cc3-c3ccccc3)C2)cc1 (configuration not stated) | 10.2% (inactive) |
| C[C@H](CO)N1C[C@H](C)[C@@H](CN(C)S(=O)(=O)c2cccs2)OCCCC[C@H](C)Oc2ccc(NS(=O)(=O)c3ccccc3)cc2C1=O | -5.76% (inactive) |
| COc1ccc2c3c(n(C)c2c1)[C@@H](CO)N(C(=O)Nc1ccc(F)cc1)CC31CN(C(=O)NC(C)C)C1 | -3.42% (inactive) |
| COC(=O)C[C@@H]1C[C@@H]2c3cc(NC(=O)NC4CCCC4)ccc3O[C@@H]2[C@@H](CO)O1 | -3.24% (inactive) |
| COC(=O)C[C@@H]1C[C@H]2c3cc(NC(=O)NC4CCCC4)ccc3O[C@H]2[C@H](CO)O1 | 0.692% (inactive) |
| O=C(C[C@@H]1CC[C@H]2[C@@H](COC[C@@H](O)CN2C(=O)Nc2ccc(F)cc2)O1)NCC1CC1 | -0.669% (inactive) |
| COc1ccccc1NC(=O)N1C[C@H]2[C@@H](c3ccccc31)[C@H](CO)N2Cc1ccc2c(c1)OCO2 | 55.6% (active) |
| CO[C@@H]1CN(C)C(=O)c2cc(NS(=O)(=O)c3ccccc3)ccc2OC[C@@H](C)N(C(=O)NC(C)C)C[C@@H]1C | 10.4% (inactive) |
| O=C(C[C@H]1CC[C@@H](NC(=O)Nc2ccc(F)cc2)[C@H](CO)O1)NCc1cccc(F)c1 | 1.45% (inactive) |
| C[C@H]1CN([C@@H](C)CO)C(=O)c2cccc(NC(=O)C3CCOCC3)c2O[C@H]1CN(C)S(C)(=O)=O | 12.7% (inactive) |
| C[C@H](CO)N1C[C@H](C)[C@H](CN(C)Cc2ccncc2)Oc2ccc(NC(=O)Nc3ccc(F)cc3)cc2C1=O | -10.5% (inactive) |

| SMILES | CPE inhibition |
| --- | --- |
| O=C(/C=C(O)/C=C/c1ccc(O)cc1)/C=C/c1ccc(O)cc1 | 61.1% (active) |
| O=C(c1ccccc1)N1C[C@H]2[C@@H](c3ccccc31)[C@H](CO)N2Cc1ccccc1F | -4.2% (inactive) |
| Cc1ccc(-c2cc(=O)c3ccc(F)cc3[nH]2)cc1 | 25% (active) |
| Cc1nc(N)nc(SCc2ccc([N+](=O)[O-])cc2)c1N | 5.04% (inactive) |
| C[C@H](NC(=O)C[C@H]1CC[C@H]2[C@@H](COC[C@H](O)CN2C(=O)Nc2cc(Cl)cc(Cl)c2)O1)c1ccccc1 | -1.1% (inactive) |
| C[C@@H]1CN([C@H](C)CO)C(=O)c2cccc(NC(=O)NC3CCCCC3)c2O[C@@H]1CN(C)CC1CCCCC1 | -11% (inactive) |
| O=C1CC2(CCN(C(=O)COc3ccc(F)cc3)CC2)Oc2ccccc21 | 29.9% (active) |
| COc1ccc(NC(=O)N(C)C[C@H]2Oc3c(NC(=O)Nc4cccc5ccccc45)cccc3C(=O)N([C@H](C)CO)C[C@@H]2C)cc1 | 15.2% (inactive) |
| C[C@@H]1CN([C@H](C)CO)C(=O)c2cc(NC(=O)NC3CCCCC3)ccc2O[C@H]1CN(C)C(=O)Nc1ccccc1 | 1% (inactive) |
| O=C(C[C@H]1CC[C@H]2[C@@H](COC[C@H](O)CN2Cc2nccs2)O1)NCc1ccc(Oc2ccccc2)cc1 | 3.47% (inactive) |
| Cc1ccccc1OCCC(=O)OCC(=O)NCCc1ccc(S(N)(=O)=O)cc1 | 47.5% (active) |
| Cc1noc(C)c1CCC(=O)N1CCCC(CO)(Cc2ccccc2)C1 (configuration not stated) | 7.18% (inactive) |
| COc1ccc(-c2ccccc2[C@H]2[C@@H](CO)N(C(=O)C3CCC3)[C@H]2C#N)cc1 | 70.3% (active) |
| C/C=C\C=C\C(=O)N1CC2(CC(c3cccc(NC(=O)/C(C)=C\C)c3)=NO2)C[C@H]1C(N)=O (some centres not stated) | 11.7% (inactive) |
| CCCCCCSc1ccc(-c2nc3ccc(Cl)cn3c2NCc2ccccc2)cc1 | 3.27% (inactive) |
| C[C@@H]1CCCCO[C@@H](CN(C)S(=O)(=O)c2ccccc2)[C@@H](C)CN([C@@H](C)CO)C(=O)c2cc(NS(=O)(=O)c3cn(C)cn3)ccc2O1 | -3.06% (inactive) |
| CCCNC(=O)C[C@@H]1CC[C@H]2[C@H](COc3ccc(NC(=O)c4ccc(Cl)cc4)cc3C(=O)N2C)O1 | -2.04% (inactive) |
| O=S(=O)(c1ccc(F)cc1)N1CC[C@@H]2[C@@H](CO)Nc3ccc(-c4ccccc4F)cc3[C@@H]21 | 77.9% (active) |
| CO[C@H]1CN(C)C(=O)c2ccc(NC(=O)C3CC3)cc2OC[C@H](C)N(Cc2ccncc2)C[C@@H]1C | -0.282% (inactive) |
| Cc1noc(C)c1NC(=O)N(C)C[C@@H]1OCCCC[C@H](C)Oc2ccc(NC(=O)NC3CCCCC3)cc2C(=O)N([C@H](C)CO)C[C@@H]1C | -0.006% (inactive) |
| CN(C)CCCNC(=O)C[C@@H]1C=C[C@H](NC(=O)c2ccccc2F)[C@H](CO)O1 | -4.33% (inactive) |
| O=C(NC[C@H]1[C@@H](c2ccccc2)[C@H](CO)N1CC1CC1)c1cccnc1 | -7.73% (inactive) |
| COc1ccc(CN2[C@@H](CC(=O)O)c3cc(F)ccc3S2(=O)=O)cc1 | -4.72% (inactive) |

| SMILES | CPE inhibition |
| --- | --- |
| Cc1cccc(Oc2c([N+](=O)[O-])c(=O)n(C)c3ccccc23)c1 | -2.07% (inactive) |
| CCCC#Cc1ccc([C@@H]2[C@@H](C#N)N(C(=O)C3CCC3)[C@H]2CO)cc1 | -3.76% (inactive) |
| C[C@H]1CN([C@@H](C)CO)C(=O)c2cccc(NC(=O)C3CCCCC3)c2O[C@H]1CN(C)Cc1ccc(C(F)(F)F)cc1 | 12.9% (inactive) |
| O=S(=O)(c1ccc(F)cc1)N1CCCCN2[C@H](C1)[C@H](c1ccc(C3=CCCCC3)cc1)[C@@H]2CO | -4.44% (inactive) |
| CCCNC(=O)[C@H]1[C@H](CO)[C@H]2Cn3c(cccc3=O)[C@H]2N1Cc1ccccc1Cl | 140% (active) |
| COc1cc(C(=O)OCCCN2CCOCC2)cc(OC)c1OC | 49.2% (active) |
| CC(C)C[C@H](NC(=O)CC1CCCC1)C(=O)N1CCC[C@H]1C(=O)NCc1ccccc1 | -0.111% (inactive) |
| COc1ccccc1S(=O)(=O)N1CC[C@@H]2[C@H](CO)Nc3ccc(-c4ccccc4F)cc3[C@@H]21 | -1.18% (inactive) |
| COc1ccc(CN(C)C[C@@H]2Oc3ccc(NC(=O)Nc4cccc5ccccc45)cc3C(=O)N([C@H](C)CO)C[C@H]2C)cc1 | 1.24% (inactive) |
| COc1ccc2c3c([nH]c2c1)[C@@H](CO)N(C(=O)c1cccc(F)c1)CC31CN(C(C)=O)C1 | -11.3% (inactive) |
| CCC1(c2ccccc2)NC(=O)N(CC(=O)c2ccc3c(c2)OCO3)C1=O (configuration not stated) | 4.81% (inactive) |
| C[C@@H]1CN([C@H](C)CO)C(=O)c2cc(NC(=O)CCCCCC(=O)Nc3ccccc3N)ccc2O[C@@H]1CN(C)Cc1ccncc1 | -1.11% (inactive) |
| C[C@@H]1CN([C@@H](C)CO)C(=O)c2cccc(NS(=O)(=O)c3ccc(F)cc3)c2O[C@H]1CN(C)S(=O)(=O)c1cccs1 | -1.22% (inactive) |
| C[C@@H]1CCCCO[C@@H](CN(C)S(=O)(=O)c2cn(C)cn2)[C@H](C)CN([C@H](C)CO)C(=O)c2cc(NC(=O)NC3CCCCC3)ccc2O1 | 5.41% (inactive) |
| CC(=O)N[C@@H]1CC[C@@H](CCNC(=O)C2CC2)O[C@H]1CO | 1.82% (inactive) |
| C[C@@H]1CCCCO[C@H](CN(C)C(=O)Nc2cccc3ccccc23)[C@@H](C)CN([C@@H](C)CO)C(=O)c2cc(NC(=O)Nc3ccc(F)cc3)ccc2O1 | 32.7% (active) |
| N#C[C@@H]1[C@@H](c2ccc(C3=CCCC3)cc2)[C@@H](CO)N1C(=O)C1CCCC1 | -3.68% (inactive) |
| COc1cc(F)c(C2=CC(=O)CC(C)(C)C2)cc1F | 26.9% (active) |
| C[C@@H]1CCCCO[C@@H](CN(C)C(=O)C2CCCCC2)[C@@H](C)CN([C@H](C)CO)C(=O)c2cc(NC(=O)c3ccccc3)ccc2O1 | 17.1% (inactive) |
| COC(=O)C[C@@H]1C=C[C@@H](NS(=O)(=O)c2cccc(OC)c2)[C@@H](CO)O1 | 1.84% (inactive) |
| CCN1C(=O)N[C@@H](CCc2ccccc2)C(C(=O)OC)=C1C | -5.47% (inactive) |
